Results published in PubChem BioAssay (EPA / NIEHS).
The source made the active and inactive calls. The calls were made as follows: active = hit-call score of the fitted dose curve at least 0.9, where 1 is the maximum; inactive = score below 0.9.

Experiment: BSK_IMphg_SRB.Mphg: Macrophage Viability Assessment in the BioMAP Diversity Plus: IMphg Assay (AID 2284295)
Settings: primary human endothelial cells with macrophages
Method: BSK_IMphg is a cell-based, multiplexed-readout assay that uses venular endothelial cells and macrophages, a human vascular primary cell, with measurements taken at 24 hours after chemical dosing in a microplate: 96-well plate.BSK_IMphg_SRB.Mphg is an assay component measured in the BSK_IMphg assay. It measures […] related to cell death using Sulforhodamine staining technology.Data from the assay component BSK_IMphg_SRB.Mphg was analyzed at the endpoint, BSK_IMphg_SRB.Mphg, in the positive analysis fitting direction relative to DMSO as the negative control and baseline of activity. Using a type of viability reporter, gain or loss-of-signal activity can be used to understand protein changes. To generalize the intended target to other relatable targets, this assay endpoint is annotated to the 'cell morphology' intended target family, where the subfamily is 'cell conformation'.
The levels of cell surface (or secreted, indicated by the prefix "s") biomarker endpoints were measured by ELISA. Overt cytotoxicity to cells in confluent adherent cultures (all systems other than the BT system) was assessed by measuring total protein levels using sulforhodamine B (SRB) staining in parallel cultures at the time of biomarker measurements, indicated as SRB endpoints. For proliferation assays for adherent cell types, individual cell types are cultured at sub-confluence and relative cell numbers quantified by SRB staining at time points optimized for each system (48 h: 3C and CASM3C systems; 72 h: BT and HDF3CGF systems; 96 h: SAg system). SRB was performed by staining cells with 0.1% SRB after fixation with 10% TCA and reading wells at 560 nm.Viability and proliferation of PBMC (T cells) was quantified by Alamar Blue reduction for the SAg and BT systems. For PBMC viability (referred to as PBMC Cytotoxicity within the assay endpoint names), cells were plated (75,000/well in a 96-well plate) and then chemical samples added for 1 h before addition of activators, SEB and TSST-1 (20 ng/mL final concentration each). Cells were incubated for 90 h. Then, Alamar Blue (20 uL/well) (Invitrogen, Cat DAL1100) was added for 6 h, and the plates were read with a fluorescence microplate reader at 546/580 nm (excitation/emission). For PBMC proliferation, cells were plated and activated as above but incubated for only 16 h prior to addition of Alamar Blue. Plates were read after 6 h.
In the case of `FC(F)(F)COC(OCC(F)(F)F)OCC(F)(F)F`, the outcome is reported as “inactive”.
In the case of `FC(F)(F)C(F)(F)C(F)(F)C(F)(F)C(F)(F)C(F)(F)I`, the outcome is reported as “inactive”.
With `FC(F)C(F)(F)COCC1CO1` (stereo not given) the outcome was “inactive”.
In the case of `FC(F)=C(F)C(F)(F)C(F)(F)C(F)(F)C(F)(F)C(F)(F)C(F)(F)F`, the outcome is reported as “inactive”.
In the case of `NCC(F)(F)C(F)(F)C(F)(F)C(F)(F)F`, the outcome is reported as “inactive”.
In the case of `C[Si](C)(C)C(F)(F)C(F)(F)C(F)(F)F`, the outcome is reported as “inactive”.
In the case of `OC(O)(C(F)C(O)(O)C(F)(F)F)C(F)(F)F`, the outcome is reported as “inactive”.
In the case of `O=C(Cl)C(F)(F)C(F)(F)C(F)(F)C(=O)Cl`, the outcome is reported as “inactive”.
With `OCCC(F)(F)C(F)(F)C(F)(F)C(F)(F)F` the outcome was “inactive”.
In the case of `O=S(=O)(O)CCC(F)(F)C(F)(F)C(F)(F)C(F)(F)C(F)(F)C(F)(F)F`, the outcome is reported as “inactive”.
